The text below walks through data of paper PMC7819943, “Rice protein-binding microarrays: a tool to detect cis-acting elements near promoter regions in rice”.

Whole data set: some 35,000 sequences, median “fluorescence intensity (a.u.)” near 10,000, cut for the highest 2% near 52,000. The list comes from a sample in which the highest values are over-represented; it also holds similar and randomly drawn sequences.

The target in this assay is T1, OsWOX13 (Oryza sativa, UniProt Q5QMM3 1-267).
T1 sequence: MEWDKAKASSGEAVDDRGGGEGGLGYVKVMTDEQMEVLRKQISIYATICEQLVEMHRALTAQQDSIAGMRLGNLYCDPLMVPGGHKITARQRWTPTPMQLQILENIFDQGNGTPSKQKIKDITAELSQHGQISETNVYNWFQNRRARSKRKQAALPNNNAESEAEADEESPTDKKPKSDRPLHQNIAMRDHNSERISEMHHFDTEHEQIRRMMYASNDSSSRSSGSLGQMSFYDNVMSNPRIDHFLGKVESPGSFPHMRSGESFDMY
The assay can be described thus: protein-binding microarray (RPBM); PBS, 2% BSA, 51.3 ng/ul salmon testes DNA, 50 uM zinc acetate, 200 nM TF, 25 C, 1 h; high values mean tight binding. Conditions: protein: recombinant; tags: N-terminal polyhistidine and DsRed monomer fusion (pET32a); label: CyDye5-dUTP incorporated in the synthesized complementary strand; 3' TTTTT single-stranded linker to array surface; dsDNA, one strand shown. In a few lines:
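Ni–NTA purification followed expression in E. coli BL21-CodonPlus of transcription factors fused N-terminally to a polyhistidine tag and DsRed. At 200 nM in PBS with 2% BSA, salmon testes DNA and 50 µM zinc acetate, the protein was incubated for 1 h at 25 °C with a custom Agilent array that had been primer-extended with Cy5-dUTP and blocked with 2% BSA. After washing, the array was read on an Axon 4000B scanner. The binding signal is per-feature fluorescence intensity in arbitrary units.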
As to “TGGGTAGGGGCAGTTAATTGGGAGGGAATTCCTCCTTCACCGGAGTCACCTAGTGCAG”, the binding signal was 8890 fluorescence intensity (a.u.).
As for “TTGCAAATAATTTGGAAAGGTAATATGAGCTACAGCTGTGCGGAGTCACCTAGTGCAG”, the figure is 7080 fluorescence intensity (a.u.); as for “GATCAATTAATATGGAATTTAAAAGTTCAATTAATATGGACGGAGTCACCTAGTGCAG”, 8910 fluorescence intensity (a.u.); as for “CCCAAATAGAAGTAGAATTGAGACACTGAGTGGTGCAAAGCGGAGTCACCTAGTGCAG”, 3400 fluorescence intensity (a.u.).
For “TTTTATAATGATACTTAATTAATCATGTGCTAATAATCACCGGAGTCACCTAGTGCAG” the value was 9330 fluorescence intensity (a.u.); for “TTTTATAATTATATAGCACACCCCACTTCACACGCATATCCGGAGTCACCTAGTGCAG”, 15300 fluorescence intensity (a.u.); for “ATGAGCCTAACCATTTCTAGTGTTACTTACTCCATTTCAGCGGAGTCACCTAGTGCAG”, 64200 fluorescence intensity (a.u.).
For “TGTTAATTATGCCCTCGGTCCAATTGTGATATTCTGTTGACGGAGTCACCTAGTGCAG” the value was 38300 fluorescence intensity (a.u.).
Take “CTAGATTGAGAGCATCTGATTCAATAATTAGACTTTCAATCGGAGTCACCTAGTGCAG”: the binding signal is 45100 fluorescence intensity (a.u.).
“TGGATTTGTATGTCTTAATTGAAGTTAGGCTATAAATTTGCGGAGTCACCTAGTGCAG”: the binding signal is 10300 fluorescence intensity (a.u.).
In the case of “TCCTAATTAATGTTAGAAATTTTCCTAATTAATGCTAGAACGGAGTCACCTAGTGCAG”, the binding signal was 28600 fluorescence intensity (a.u.).
As to “AACCAATTTATATTGTCAGAAGAAAATGCATTATATAGGTCGGAGTCACCTAGTGCAG”, the binding signal is 6730 fluorescence intensity (a.u.).
Take “ATGGTTGATTGATTGCATATATTTGAACAAATGATCTTTGCGGAGTCACCTAGTGCAG”: the binding signal was 65500 fluorescence intensity (a.u.).
For “GCAATTTGATTTGGCCTGTATATTATTATGTGCAGGGTTCCGGAGTCACCTAGTGCAG” the value was 13800 fluorescence intensity (a.u.).
For “AATTACTACTACTAATTAGCTAGTAGCTAGTTTCTGTGCTCGGAGTCACCTAGTGCAG” the value was 8060 fluorescence intensity (a.u.).
As for “TTGATTAATTTGACGTCGATGCTACTAATAGTTAACCTTCCGGAGTCACCTAGTGCAG”, the figure is 54200 fluorescence intensity (a.u.); as for “GTTTGTTTAGATTGGTACCATTTAAAATCATATTATTTTGCGGAGTCACCTAGTGCAG”, 20600 fluorescence intensity (a.u.); as for “GATTGGTCATAATTATATATATATATTACTTCCTAATCACCGGAGTCACCTAGTGCAG”, 6390 fluorescence intensity (a.u.).
For “GGTAGTACTTAATTAATCACGCGCTAATAGACCGCTCTGTCGGAGTCACCTAGTGCAG”, the binding signal was 22600 fluorescence intensity (a.u.).
As for “ACAAATTGAGTGTTATAGTGAGATGGCATCGGAGATGAGCCGGAGTCACCTAGTGCAG”, the binding signal is 32400 fluorescence intensity (a.u.).
As to “CCATCTGCTGATAGATTTTCTATTGCCAAATCTTACACCTCGGAGTCACCTAGTGCAG”, the binding signal was 5710 fluorescence intensity (a.u.).
For “GCTCGATTGCCTTTTCATCATTCACATTGTTCTTCTTCTTCGGAGTCACCTAGTGCAG” the value was 11600 fluorescence intensity (a.u.); for “GGGGATTGGGAGTTTATACAAGGGAATTGATGGTGAGATTCGGAGTCACCTAGTGCAG”, 21000 fluorescence intensity (a.u.).
As for “CCCACAATTAATTGGGCCTAATGGATCGGTGCCCTTGTGGCGGAGTCACCTAGTGCAG”, the figure is 53600 fluorescence intensity (a.u.); as for “TACACTAATTAATTAAGCATTAATCGTGGGAAGAGTAACGCGGAGTCACCTAGTGCAG”, 47000 fluorescence intensity (a.u.).
For “AAAATTAAATTGATGGTATTACTAGCATTAATTAGCCACTCGGAGTCACCTAGTGCAG” the value was 62800 fluorescence intensity (a.u.); for “ATTAATCCATAATTAGCAAATGTTTACTGTAGCATCACATCGGAGTCACCTAGTGCAG”, 13800 fluorescence intensity (a.u.).
